Among the test systems are SK-MEL-2 melanoma; EKVX NSCLC; SN12C renal; UO-31 renal; TK-10 renal; ACHN renal; CAKI-1 renal; A498 renal; CCRF-CEM leukemia; MOLT-4 leukemia.
What all share (assay): NCI-60 one-dose screen, 48 h (100 = growth as untreated, 0 = no growth, -100 = all killed)
What all share (settings): 10 µM unless noted

Structures are written as SMILES. The panel holds about 83,000 compounds, 20% with a hit somewhere; the sample as a whole holds those more often.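 Single-concentration screen, 48 h exposure, 96-well plates. Endpoint: percent growth. Below 10 = active.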 Unmarked numbers belong to inactive results. Active and inactive are the calls of the source.

`O=C(/C=C/c1cccc(OCc2ccccc2)c1)c1nc2ccccc2[nH]1`: the growth with SK-MEL-2 melanoma was 100%; in the experiment on EKVX NSCLC, 36.4%; in the experiment on SN12C renal it was 59%; with UO-31 renal it was 33.2%; in the experiment on TK-10 renal, 62.8%; in the experiment with ACHN renal, 62.5%. For the same molecule, the growth in the experiment with CAKI-1 renal is 66.1%; in the experiment with A498 renal, 91.3%; in the experiment with CCRF-CEM leukemia it was 10.2%; in the experiment on MOLT-4 leukemia it was 5.98% (active).
For the molecule `COc1cc(CNC(=O)/C=C/c2ccc3c(c2)OCO3)ccc1OCc1cn(-c2cccc(C(F)(F)F)c2)nn1`, the growth with SK-MEL-2 melanoma was 54%; in the experiment on EKVX NSCLC it was 6.68% (active); in the experiment with SN12C renal, 21.4%; in the experiment on UO-31 renal, -4.4% (active); in the experiment with TK-10 renal, 19.9%; in the experiment with ACHN renal, 0.888% (active). Further, the growth in the experiment with CAKI-1 renal is 6.02% (active); in the experiment with A498 renal, 57.7%; with CCRF-CEM leukemia, 52.2%; with MOLT-4 leukemia, 48.8%.
For `Cn1cc(-c2cc(N)n3nc(-c4cn(C)c5ncc(Br)cc45)cc3n2)c2cc(Br)cnc21`, the growth in the experiment with SK-MEL-2 melanoma was 39.5%; in the experiment with EKVX NSCLC, 85.1%; with SN12C renal it was 12.4%; with UO-31 renal, 45.8%; in the experiment on TK-10 renal it was -10.2% (active); in the experiment with ACHN renal, 1.23% (active). Further, the growth was 56.6% in the experiment with CAKI-1 renal, 114% with A498 renal, 3.66% (active) with CCRF-CEM leukemia and -54.3% (active) in the experiment on MOLT-4 leukemia.
With `COc1ccc(NC(=O)[C@H](C)N)cc1C(=O)Nc1cccc(C2CC(=O)c3c(cc(OC)c(OC)c3OC)O2)c1` (stereo not given in full), the growth in the experiment on SK-MEL-2 melanoma was 101%; in the experiment on EKVX NSCLC, 97.2%; in the experiment with SN12C renal it was 93.8%; in the experiment with UO-31 renal it was 73%; in the experiment on TK-10 renal it was 102%; in the experiment on ACHN renal, 87.1%. Besides, the growth in the experiment with CAKI-1 renal is 82%; in the experiment with A498 renal, 97%; with CCRF-CEM leukemia, 57.4%; in the experiment on MOLT-4 leukemia, 59.8%.
With `O=C(CN1C(=O)/C(=C/c2ccccc2F)SC1=S)N1CCOCC1`, the growth with SK-MEL-2 melanoma was 99.1%; in the experiment with EKVX NSCLC, 95.9%; with SN12C renal, 72.6%; with UO-31 renal, 58.5%; in the experiment with TK-10 renal it was 97.8%; with ACHN renal, 50.3%. Moreover, the growth in the experiment with CAKI-1 renal is 85.5%; in the experiment with A498 renal, 129%; in the experiment with CCRF-CEM leukemia it was 41.9%; in the experiment with MOLT-4 leukemia it was 77.7%.
For the molecule `N#Cc1c(-c2ccccc2Cl)cc(-c2ccc3ccccc3c2)[nH]c1=O`, the growth with SK-MEL-2 melanoma is 95.4%; with EKVX NSCLC, 41.1%; with SN12C renal it was 0.758% (active); in the experiment on UO-31 renal it was 0.793% (active); with TK-10 renal, -0.132% (active); in the experiment with ACHN renal it was 9.07% (active). Further, the growth in the experiment on CAKI-1 renal is 25.1%; with A498 renal, -29.6% (active); with CCRF-CEM leukemia, 56.8%; in the experiment with MOLT-4 leukemia, 56.1%.
Turning to `C=CC[N+](C)(C)CCn1c2ccccc2c2nc3cc(C)c(C)cc3nc21`, the growth in the experiment with SK-MEL-2 melanoma is 112%; in the experiment with EKVX NSCLC, 89.7%; in the experiment on SN12C renal, 14.2%; in the experiment on UO-31 renal it was 71%; with TK-10 renal it was 106%; in the experiment on ACHN renal, 107%. Moreover, the growth with CAKI-1 renal is 90%; in the experiment on A498 renal, 115%; in the experiment with CCRF-CEM leukemia it was 102%; in the experiment with MOLT-4 leukemia, 116%.
`Cn1cc(-c2cc3nc(-c4cn(C)c5ncc(Br)cc45)cc(N)n3n2)c2cc(Cl)ccc21`: the growth in the experiment on SK-MEL-2 melanoma was -76% (active); with EKVX NSCLC, -71.1% (active); in the experiment with SN12C renal, -87.9% (active); with UO-31 renal it was -87.8% (active); with TK-10 renal it was -94.9% (active); in the experiment with ACHN renal, -100% (active). For the same molecule, the growth in the experiment on CAKI-1 renal is -71.7% (active); with A498 renal it was -1.96% (active); with CCRF-CEM leukemia it was -37.4% (active); with MOLT-4 leukemia, -47.5% (active).
As for `COc1c(F)ccc(C(=O)Nc2ccc3nc(NC(=O)C4CCCN(S(=O)(=O)c5ccc(Br)c(F)c5)C4)sc3c2)c1F` (stereo not given), the growth was 88.6% in the experiment with SK-MEL-2 melanoma; 88.5% with EKVX NSCLC; 87.7% with SN12C renal; 72.1% in the experiment on UO-31 renal; 122% with TK-10 renal; 81.5% with ACHN renal. The growth with CAKI-1 renal is 72.7%; in the experiment with A498 renal, 112%; with CCRF-CEM leukemia, 87.4%; with MOLT-4 leukemia it was 42.5%.
For the molecule `O=C1CC(Sc2n[nH]c(-c3ccncc3)n2)C(=O)N1c1ccc(Br)cc1` (stereo not given), the growth was 116% in the experiment on SK-MEL-2 melanoma; 106% with EKVX NSCLC; 93.6% in the experiment with SN12C renal; 88.7% with UO-31 renal; 101% with TK-10 renal; 109% in the experiment on ACHN renal. Further, the growth with CAKI-1 renal was 99.9%; in the experiment on A498 renal, 111%; in the experiment with CCRF-CEM leukemia it was 88.9%; in the experiment with MOLT-4 leukemia, 115%.
For `O=C(COc1ccc(NC(=O)Nc2ccccc2)cc1)N=Nc1c(O)[nH]c2ccc([N+](=O)[O-])cc12`, the growth with SK-MEL-2 melanoma is -69.2% (active); with EKVX NSCLC, 73.5%; in the experiment with SN12C renal it was 9.08% (active); in the experiment on UO-31 renal it was 80.2%; with TK-10 renal, 116%; in the experiment on ACHN renal, 96.2%. For the same molecule, the growth is 78.4% in the experiment with CAKI-1 renal, 133% in the experiment on A498 renal, 18.4% in the experiment with CCRF-CEM leukemia and 3.7% (active) with MOLT-4 leukemia.
Regarding `COc1ccc(/C=C/c2nc3ccccc3nc2Nc2cccc(C)c2)cc1`, the growth in the experiment on SK-MEL-2 melanoma was 102%; in the experiment with EKVX NSCLC, 89%; in the experiment with SN12C renal it was 92.7%; with UO-31 renal it was 78.4%; in the experiment on TK-10 renal it was 173%; in the experiment on ACHN renal, 98.3%. The growth is 72.9% with CAKI-1 renal, 118% in the experiment with A498 renal, 98.7% with CCRF-CEM leukemia and 82.7% in the experiment on MOLT-4 leukemia.
As to `O=C(O)c1ccc(-c2ccc(/C=N/NC(=O)c3[nH]c4ccc(Br)cc4c3-c3ccccc3)s2)cc1`, the growth with SK-MEL-2 melanoma was -43% (active); in the experiment on EKVX NSCLC it was 13.3%; with SN12C renal, 11.5%; with UO-31 renal it was 24.7%; in the experiment with TK-10 renal it was 22.8%; in the experiment on ACHN renal, 14.2%. Also, the growth is 20% in the experiment with CAKI-1 renal, 40% with A498 renal, 7.68% (active) in the experiment on CCRF-CEM leukemia and 10.7% in the experiment with MOLT-4 leukemia.

The values above are taken from PubChem BioAssay (NCI).
